According to PubChem BioAssay (NCATS):
The list shows a part of the results. Records with an inconclusive call do not appear. Values without a mark were called inactive. Calls of active or inactive are those of the source. Calls follow the shape of the dose curve; as a rule, active = well fitted cell-killing curve with a large enough effect; inconclusive = small, poorly fitted or top-dose-only effect, or effect the other way, or another doubt; inactive = no such curve, though single readings can be large or run the other way.

Experiment: qHTS screen for small molecules that inhibit ELG1-dependent DNA repair: Hit Confirmation with 5FU Viability (AID 624250)
Conditions: cell viability with 5-FU; series mostly up to 46.1 µM; activity change, negative = viability loss: at the top concentration
Source text: Cancer cells divide rapidly compared to normal cells in the body. During cell division, cancer cells need to duplicate their genome by DNA replication. The failure of genome duplication leads to cancer cells' death. Therefore, inhibitors of DNA replication could specifically kill cancer cells. Based on this concept, many chemotherapeutic agents were developed and have been used to treat cancer patients. However, there are a limited number of agents available in the clinical setting, and some of those that do exist have low efficacy and severe side effects. Therefore, if we can find the compounds that effectively block DNA replication either by directly damaging DNA or by inhibiting other cellular mechanisms, the options for cancer treatment will be broadened. With this in mind, we developed a quantitative high-throughput ELG1-luciferase reporter gene assay. Small molecules that specifically block ELG1 function in response to DNA damage can be identified by monitoring the suppression of luciferase activity. Since ELG1 defines a pathway for repairing DNA damage, agents blocking ELG1 function can be used to sensitize cancer cells to chemotherapeutic agents whose mechanism of action involves the induction of DNA damage.
NIH Molecular Libraries Probe Production Network [MLPCN]
NIH Chemical Genomics Center [NCGC]
Assay Provider: Kyungjae Myung, NHGRI, NIH
ELG1-luc HEK293T cells will be seeded in 1536-well plates at a density of 2,000 cells/well. Approximately 5 hours after plating, compounds will be added to the plate by pin tool transfer and 5-fluorouridine will be added by FRD dispenser (final concentration of 5-fluorouridine =10 µM). 16 hours following the addition of the compounds, cell viability will be measured using Cell Titer Glo.
% is scaled to controls: 0 for no effect and ±100 for the full control effect; potency is read from the fitted curve at half-maximal effect.

| Structure (SMILES) | activity change, negative = viability loss | Potency |
| --- | --- | --- |
| OCCCNc1nccc(-c2cc(Nc3cccc(Cl)c3)ncn2)n1 | 6% |  |
| NC(=O)c1sc2nc3c(c(-c4ccccc4)c2c1N)CCC3 | 15.6% |  |
| CC(=O)[O][Sn]([c]1ccccc1)([c]1ccccc1)[c]1ccccc1 |  | 2810 nM (active) |
| Clc1ccc2nc(-c3ccccc3)nc(C(Cl)Cl)c2c1 | -10.6% |  |
| CC(=O)c1c(C)n(-c2ccc(C)cc2)c2ccc(O)cc12 | -2.04% |  |
| COc1cc(N)c(Cl)cc1C(=O)OCC(=O)c1ccc2c(c1)NC(=O)CO2 | -1.75% |  |
| COc1ccc(S(=O)(=O)Nc2ccc3oc(C)c(C(C)=O)c3c2)cc1 | -1.98% |  |
| CCc1ccc(N(CC)c2ncnc3nc[nH]c23)cc1 | -3.52% |  |
| C[C@@H]1C[C@H]2CC[C@H](O2)[C@H](C)C(=O)O[C@@H](C)C[C@@H]2CC[C@@H](O2)[C@@H](C)C(=O)O[C@H](C)C[C@H]2CC[C@H](O2)[C@H](C)C(=O)O[C@@H](C)C[C@@H]2CC[C@@H](O2)[C@@H](C)C(=O)O1 | -10.2% |  |
| CC(C)(CNC(=O)c1ccc(Cl)c(S(=O)(=O)N2CCc3ccccc3C2)c1)N1CCOCC1 | -8.03% |  |
| COc1ccc(Nc2cc(=O)oc3ccccc23)cc1 | -7.76% |  |
| COc1ccccc1C(=O)Nc1ccc(C)c(S(=O)(=O)N2CCCCC2)c1 | 1.7% |  |
| COc1ccc(NS(=O)(=O)c2ccc(Oc3c(C#N)cccc3C#N)cc2)cc1 | 10.7% |  |
| O=C(C1CCCN(S(=O)(=O)c2ccccc2)C1)N1CCN(c2ccc(F)cc2)CC1 (stereo unspecified) | -2.54% |  |
| Cc1nnc(N/N=C/c2ccccn2)[nH]c1=O | -3.65% |  |
| COc1ccc(CNc2ncnc3ccccc23)cc1 | -1.98% |  |
